Results published in PubChem BioAssay (NCI).
This is part of a sample that, as a whole, favours compounds with a hit. Of some 83,000 tested, about 20% had one in any assay.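 Step 1: grow cells in 96-well plates. Step 2: add test compound at a single concentration. Step 3: incubate 48 h. Step 4: record percent growth.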 A number with no mark means an inactive call. Active and inactive are the calls of the source. The calls were made as follows: active = growth percent below 10; inactive = the rest.

The compounds below were run on IGROV1 ovarian (assay: NCI-60 one-dose screen, 48 h (100 = growth as untreated, 0 = no growth, -100 = all killed)). Conditions: 10 µM.
With `NC(CSC(c1ccccc1)(c1ccccc1)c1cccc2ccccc12)C(=O)O` (stereo not given) the growth was 98.1%.
In the case of `CC(=O)[C@H]1CC[C@]2(C)[C@@H]1CC[C@@H]1[C@@]3(C)CC(CCC#N)(CCC#N)C(=O)C(C)(C)[C@@H]3CC[C@]12C`, the growth is reported as 98.4%.
In the case of `NC1=NC(c2ccc(Cl)cc2)C2=C(N1)/C(=C/c1ccc(Cl)cc1)CCC2` (stereo not given), the growth is reported as 85.2%.
With `C/C(=N\O)c1ccc(NC(=O)CSc2nnc(-c3ccccc3)n2-c2ccccc2)cc1` the growth was 76.7%.
`NC1=CC(=O)C(=O)c2cccnc21` was tested, and the growth was 76.7%.
Work on `C[n+]1c2ccccc2nc2ccccc21` yielded a growth of 11%.
Compound `COc1cc(-c2nn(-c3ccc(NC(=O)NCCNS(=O)(=O)c4ccc(F)cc4)cc3)cc2-c2ccncc2)ccc1Cl` has a growth of 27.3%.
For `O=C(CSc1nccc(Nc2cccc3ccccc23)n1)c1ccc(Cl)cc1`, the growth was 69%.
With `CCCCCCCCCCOC(c1ccccc1)c1ccccc1` the growth was 73.7%.
For `O=C1/C=C/[C@@H](O)[C@@H]2C[C@@H](O)C[C@H]2/C=C/CCC[C@H](CCc2ccc(C(F)(F)F)cc2)O1`, the growth was 5.99% (active).
Compound `O=C(O)c1cn(C2CC2)c2cc(N3CCN(C(=O)c4cc(-c5ccc(Cl)cc5)nc5ccccc45)CC3)c(F)cc2c1=O` has a growth of 51.4%.
Work on `CN(C)CCC1(c2ccccc2)CCN(C)C1=O` (stereo not given) yielded a growth of 109%.
`COc1ccc(Nc2cnc3cc(NS(=O)(=O)c4ccc(C)cc4)ccc3n2)cc1` gave a growth of 65.5%.
Work on `COc1cc(-c2nn(-c3cccc(NC(=O)CCNc4ccc(N5CCOCC5)cc4)c3)cc2-c2ccncc2)ccc1Cl` yielded a growth of 27.3%.
With `COc1cccc(-c2nc3sccn3c2-c2cccc(S(C)(=O)=O)c2)c1` the growth was 99%.
`COc1cc(CNC(=O)C2CSC3(C)c4ccccc4C(=O)N23)cc(OC)c1OC` (stereo not given) gave a growth of 107%.
`COc1cc2cc(Oc3ccc(NC(=O)c4ccc(Cl)c(C(F)(F)F)c4)cc3)c(C)nc2cc1OC` gave a growth of 20.6%.
In the case of `CN(C)CCCSc1ccccc1NC1=C(Cl)C(=O)C(Nc2ccccc2SCCCN(C)C)=C(Cl)C1=O`, the growth is reported as -63.5% (active).
`COc1ccc(-c2cc(-c3ccc(Cl)cc3)nc(SCCCCCCC(=O)NO)n2)cc1OC` was tested, and the growth was 35.9%.
`O=C(NCCNC(=O)c1ccc(F)cc1)Nc1ccc(-n2cc(-c3ccncc3)c(-c3ccc(Cl)c(O)c3)n2)cc1` was tested, and the growth was 20.4%.
`Cc1ccc(Cl)cc1NC(=O)CCl` showed a growth of 64.4%.
`Nc1ncc(-c2cnn(C3CCNCC3)c2)cc1-c1nc2ccccc2o1` was tested, and the growth was -14.5% (active).
For `O=C(CCCSc1nc(-c2ccccc2)cc(-c2ccc(Cl)cc2)n1)NO`, the growth was 22.3%.
Work on `COc1ccc2nc3cc(Cl)ccc3c(Nc3cc(CN4CCCC4)c(O)c(CN4CCCC4)c3)c2n1` yielded a growth of 27.6%.
For `CN(C)CCOc1cccc(-c2nc3sccn3c2-c2ccnc(S(C)(=O)=O)n2)c1`, the growth was 94.3%.
`Cc1ccc(C(=O)C2C(=O)C3CCC2C3)cc1` (stereo not given) showed a growth of 113%.
Work on `COc1cc(-c2csc(NC(=O)Nc3cc(C(F)(F)F)cc(C(F)(F)F)c3)n2)cc(OC)c1OC` yielded a growth of 35.1%.
For `O=C(CNc1nnc(-c2cccnc2SCc2ccccc2)s1)Nc1nc(Cl)cc(Cl)n1`, the growth was 96.6%.
`O=C(O)c1ccc(-n2cc(CNc3ccc(Oc4ccccc4)cc3)c(-c3ccccc3)n2)cc1` showed a growth of 86.4%.
With `C/C=C/C1=CN2C(=O)c3cc(OC4OC(C)C(NC)C(C)(O)C4O)c(C)c(O)c3N=C[C@@H]2C1` (stereo not given in full) the growth was -22.7% (active).
`COc1ccc(/C(C#N)=C/c2ccccc2OC)cc1` showed a growth of 31.9%.
`O=S(=O)(O)c1ccc(Cl)cc1` gave a growth of 103%.
Work on `N#CCc1csc(Cc2ccccc2)n1` yielded a growth of 108%.
For `O=C(/C=C/C=C/c1c(C2CC2)nc2ccccc2c1-c1ccc(F)cc1)c1cccs1`, the growth was 19.1%.
Work on `N#CC1=C(N)Oc2cc(N)ccc2C1c1cccnc1` (stereo not given) yielded a growth of 101%.
`O=C(Cn1cc(CO)nn1)Nc1nc2ccccc2s1` showed a growth of 97.8%.
For `CCn1c(SCCc2ccccc2)nnc1-c1nn(-c2ccc(Cl)cc2Cl)c(-c2ccc(Cl)cc2)c1C`, the growth was 94.1%.
`Cc1cc(C(C#N)c2ccc(Cl)cc2)c(Cl)cc1NC(=O)c1cc(I)cc(I)c1O` (stereo not given) was tested, and the growth was 51.7%.
`Cn1cnc([N+](=O)[O-])c1/C=C1\Oc2ccc(Br)cc2C1=O` gave a growth of 87.1%.
In the case of `Cc1cc(Cl)ccc1Nc1nc(C(F)(F)F)ccc1C(=O)N/N=C/c1c(Cl)cccc1Cl`, the growth is reported as 4.15% (active).
